697 NFkB inh – inhibitors of the PMA/ionomycin-induced NF-kB reporter in 697 B cells; 697 B-cell NF-kB luciferase reporter, 16 h; 0.33% of 330,000 active; AID 435022; inhibition, % at 4 µM; in the data active means inhibition above about 35%
NTR1 agonist – NTR1 (human) agonism; 0.17% of 330,000 active; activation, % at 20 µM; P30989; NTR1-U2OS beta-arrestin-GFP spot imaging, agonist mode;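 active means activation at or above 40% of the spot to cytoplasm intensity ratio, with at least 20 cells analyzed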
Target sequence (P30989 whole entry, looked up): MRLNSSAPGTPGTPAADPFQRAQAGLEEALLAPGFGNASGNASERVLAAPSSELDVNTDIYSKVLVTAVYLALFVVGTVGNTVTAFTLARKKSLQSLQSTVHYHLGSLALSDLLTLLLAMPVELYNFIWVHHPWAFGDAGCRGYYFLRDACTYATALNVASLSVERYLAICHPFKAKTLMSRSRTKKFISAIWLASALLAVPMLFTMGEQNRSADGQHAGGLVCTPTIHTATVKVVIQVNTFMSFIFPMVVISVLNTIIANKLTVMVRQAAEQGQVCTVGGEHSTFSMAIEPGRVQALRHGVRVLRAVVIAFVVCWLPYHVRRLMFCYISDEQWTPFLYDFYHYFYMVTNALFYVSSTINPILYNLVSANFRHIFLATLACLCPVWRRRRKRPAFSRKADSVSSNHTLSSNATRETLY
Jurkat NFkB inh – inhibitors of the PMA/ionomycin-induced NF-kB reporter in Jurkat cells. PMA/ionomycin-induced NF-kB luciferase reporter, luminescence. inhibition, % at 4 µM. 0.53% of 330,000 active. AID 435003; in the data active means inhibition above about 50%
A1 inh – inhibitors of the anti-apoptotic protein A1, read as caspase activation | MEF A1-2A-BIM cells, Caspase-Glo 3/7 luminescence, 3 h; percent of clofoctol response, vehicle zero | caspase activation, % (concentration not given with the values) | 0.066% of 330,000 active | AID 2462;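 active means over half of replicate activation scores above 10%, or exactly half above 10 with the replicate mean above 10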
Mdm2 MdmX PPI – disrupts the human Mdm2-MdmX interaction | O15151+Q00987 | SaOS-2 split-luciferase Mdm2/MdmX complementation, luminescence | inhibition, % at 8 µM | 3% of 330,000 active | AID 485346;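 active means inhibition of at least 50% at 8 µM in the primary screen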
Beta cell apopt – blocks beta cell apoptosis; INS-1E cytokine-induced death, ATP luminescence, 48 h; percent of positive-control rescue, neutral wells zero; protection from apoptosis, % (test concentration not listed); 0.8% of 300,000 active;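 active means Every replicate reaches about 75%, or at least half do and their mean reaches it too, limit read from the data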;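 further: higher means more ATP so stronger rescue from cytokine killing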
Mdm2 MdmX conf – confirmation of human Mdm2/MdmX interaction inhibitors | Mdm2-MdmX binding, luminescent assay | 55% of 10,000 active | shares compounds with Mdm2 MdmX PPI | AID 489028 | inhibition, % at 8 µM; in the data active means inhibition above about 40%
Full FLuc ctr – inhibits full-length luciferase, flagging false Mdm2/MdmX hits | shares compounds with Mdm2 MdmX PPI | SaOS-2 full-length luciferase counterscreen, luminescence | inhibition, % at 8 µM | 77% of 6,200 active | AID 504607;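 active means mean inhibition at 8 µM reaching about 37%, which flags the compound as non-specific, limit read from the data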;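 further: p53-null SaOS-2 cells with luciferase driven by a doxycycline-inducible promoter; compound on cells about two nights before reading with doxycycline added after day one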
A number is an active result. Shown are actives, neighbours in structure and some others; about 3.8% of the full set was active somewhere.

How did COc1ccc(-n2nc3c(N4CCC(C(=O)NCc5ccco5)CC4)nnc(C)c3c2C)cc1 do in these assays?
697 NFkB inh: inactive; NTR1 agonist: inactive; Jurkat NFkB inh: inactive; A1 inh: inactive; Mdm2 MdmX PPI: inactive; Beta cell apopt: inactive

How did CCC(=O)N1CCc2cc(S(=O)(=O)CCC(=O)N3CCN(c4ccc(C(C)=O)cc4)CC3)ccc21 do in these assays?
697 NFkB inh: inactive; NTR1 agonist: inactive; Jurkat NFkB inh: inactive; A1 inh: inactive; Mdm2 MdmX PPI: inactive; Beta cell apopt: inactive

How did CCc1ccc(N=c2c([N+](=O)[O-])nn(-c3ccc4c(c3)OCCO4)n2O)cc1 do in these assays?
697 NFkB inh: inactive; NTR1 agonist: inactive; Jurkat NFkB inh: inactive; A1 inh: inactive; Mdm2 MdmX PPI: inactive; Beta cell apopt: inactive

What do the screens show for `COc1ccc(-c2cc(C(F)(F)F)n3ncc(C(=O)NCC4CCCO4)c3n2)cc1OC` (centres undefined)?
697 NFkB inh: inactive; NTR1 agonist: inactive; Jurkat NFkB inh: inactive; A1 inh: inactive; Mdm2 MdmX PPI: 57.1; Beta cell apopt: inactive; Mdm2 MdmX conf: inactive

Results for Cc1cc(C)c(C)c(S(=O)(=O)N2CCC(C(=O)NNC(=O)c3ccccc3O)CC2)c1C ?
697 NFkB inh: inactive; NTR1 agonist: inactive; Jurkat NFkB inh: inactive; A1 inh: inactive; Mdm2 MdmX PPI: 66.5; Beta cell apopt: inactive; Mdm2 MdmX conf: 65.5; Full FLuc ctr: 45.2

What do the screens show for `COC(=O)c1ccc(OCC2c3cc(OC)c(OC)cc3CCN2C(=O)c2ccco2)cc1` (centres undefined)?
697 NFkB inh: inactive; NTR1 agonist: inactive; Jurkat NFkB inh: inactive; A1 inh: inactive; Mdm2 MdmX PPI: 53; Beta cell apopt: inactive; Mdm2 MdmX conf: 43; Full FLuc ctr: 71

What do the screens show for `CC(=O)Nc1ccc(NC(=O)C(C)Oc2ccccc2C(=O)NCc2ccccc2)cc1` (centres undefined)?
697 NFkB inh: inactive; NTR1 agonist: inactive; Jurkat NFkB inh: inactive; A1 inh: inactive; Mdm2 MdmX PPI: inactive; Beta cell apopt: inactive

How did NC(=O)C(C(=O)/C=C/c1ccc(Cl)cc1)=C1SCCS1 do in these assays?
697 NFkB inh: inactive; NTR1 agonist: inactive; Jurkat NFkB inh: inactive; A1 inh: inactive; Mdm2 MdmX PPI: 91.9; Beta cell apopt: inactive; Mdm2 MdmX conf: 82.2; Full FLuc ctr: 49.0

How did NS(=O)(=O)c1ccc(CCNC(=O)c2cc(-c3ccccn3)nc3ccc(Br)cc23)cc1 do in these assays?
697 NFkB inh: inactive; NTR1 agonist: inactive; Jurkat NFkB inh: inactive; A1 inh: inactive; Mdm2 MdmX PPI: 77; Beta cell apopt: inactive; Mdm2 MdmX conf: inactive

How did Cc1ccc2nc(NC(=O)c3cc(-c4ccco4)nc4ccccc34)sc2c1 do in these assays?
697 NFkB inh: inactive; NTR1 agonist: inactive; Jurkat NFkB inh: inactive; A1 inh: inactive; Mdm2 MdmX PPI: 61.2; Beta cell apopt: inactive; Mdm2 MdmX conf: inactive

How did CCc1ccc(NC(=O)CC2S/C(=N/N=C3CCCCCC3)NC2=O)cc1 (centres undefined) do in these assays?
697 NFkB inh: inactive; NTR1 agonist: inactive; Jurkat NFkB inh: inactive; Mdm2 MdmX PPI: inactive

Results for O=Cc1cccc(Oc2ccc([N+](=O)[O-])cc2[N+](=O)[O-])c1 ?
697 NFkB inh: inactive; NTR1 agonist: inactive; Jurkat NFkB inh: inactive; A1 inh: inactive; Mdm2 MdmX PPI: 64; Beta cell apopt: inactive; Mdm2 MdmX conf: inactive

How did CN1CCCN(C(=O)c2cc(-c3ccc(Cl)c(Cl)c3Cl)nc3ccccc23)CC1 do in these assays?
697 NFkB inh: inactive; NTR1 agonist: inactive; Jurkat NFkB inh: inactive; A1 inh: inactive; Mdm2 MdmX PPI: 53; Beta cell apopt: inactive; Mdm2 MdmX conf: inactive; Full FLuc ctr: 76

What do the screens show for `Cn1c(/C=C/c2ccc(Br)cc2)c([N+](=O)[O-])c(=O)n(C)c1=O`?
697 NFkB inh: inactive; NTR1 agonist: inactive; Jurkat NFkB inh: inactive; A1 inh: inactive; Mdm2 MdmX PPI: 84; Beta cell apopt: inactive; Mdm2 MdmX conf: 52; Full FLuc ctr: inactive

How did O=c1/c(=C/c2ccc(O)cc2)sc2nc3cc(Br)cnc3n12 do in these assays?
697 NFkB inh: inactive; NTR1 agonist: inactive; Jurkat NFkB inh: inactive; A1 inh: inactive; Mdm2 MdmX PPI: 57.9; Beta cell apopt: inactive; Mdm2 MdmX conf: inactive; Full FLuc ctr: 39.5

Results for CN1c2ccccc2C(C)(C)C12C=Cc1cc(O)ccc1O2 (centres undefined) ?
697 NFkB inh: inactive; NTR1 agonist: inactive; Jurkat NFkB inh: inactive; A1 inh: inactive; Mdm2 MdmX PPI: inactive; Beta cell apopt: inactive

Results for O=C1N(c2ccccc2C(F)(F)F)O[C@@]1(c1ccccc1)C1CCCC1 ?
697 NFkB inh: inactive; NTR1 agonist: inactive; Jurkat NFkB inh: inactive; A1 inh: inactive; Mdm2 MdmX PPI: 76.6; Beta cell apopt: inactive; Mdm2 MdmX conf: 50.9; Full FLuc ctr: 56.2

Results for Cc1cc2nc3n(c2cc1C)CCCN3 ?
697 NFkB inh: inactive; NTR1 agonist: inactive; Jurkat NFkB inh: inactive; A1 inh: inactive; Mdm2 MdmX PPI: inactive; Beta cell apopt: inactive

Results for O=C(N/N=C/c1sc(=O)n(Cc2ccc(Br)cc2)c1Cl)c1ccco1 ?
697 NFkB inh: inactive; NTR1 agonist: inactive; Jurkat NFkB inh: inactive; A1 inh: inactive; Mdm2 MdmX PPI: 59; Beta cell apopt: inactive; Mdm2 MdmX conf: inactive

How did COc1ccc(C[C@H]2CN3C(=NC[C@@H]3Cc3ccccc3)N2C[C@H](C)NC(=O)CCC2CCCCC2)cc1 do in these assays?
697 NFkB inh: inactive; NTR1 agonist: inactive; Jurkat NFkB inh: inactive; Mdm2 MdmX PPI: 67.6; Mdm2 MdmX conf: 47.7; Full FLuc ctr: 71.7

Results for COc1ccc(C(C)=O)cc1CSc1ccc(S(=O)(=O)N2CCCCC2)cn1 ?
697 NFkB inh: inactive; NTR1 agonist: inactive; Jurkat NFkB inh: inactive; A1 inh: inactive; Mdm2 MdmX PPI: inactive; Beta cell apopt: inactive

What do the screens show for `O=C(N/N=C\c1ccc([N+](=O)[O-])s1)c1cncc(Br)c1`?
697 NFkB inh: inactive; NTR1 agonist: inactive; Jurkat NFkB inh: inactive; A1 inh: inactive; Mdm2 MdmX PPI: 58.1; Beta cell apopt: 83.8; Mdm2 MdmX conf: 43.8; Full FLuc ctr: 45.5

What do the screens show for `O=C(/C=C/c1ccccc1)NCCS(=O)(=O)N1CCN(c2ccc(F)cc2)CC1`?
697 NFkB inh: inactive; NTR1 agonist: inactive; Jurkat NFkB inh: inactive; A1 inh: inactive; Mdm2 MdmX PPI: inactive; Beta cell apopt: inactive

What do the screens show for `COc1ccc(C(=O)Nc2nc(-c3ccccn3)cs2)cc1S(=O)(=O)N1CCOCC1`?
697 NFkB inh: inactive; NTR1 agonist: inactive; Jurkat NFkB inh: inactive; A1 inh: inactive; Mdm2 MdmX PPI: inactive; Beta cell apopt: inactive

How did CCC(C(=O)NCCCN1CCN(C)CC1)n1nc(C)n2c(cc3occc32)c1=O (centres undefined) do in these assays?
697 NFkB inh: inactive; NTR1 agonist: inactive; Jurkat NFkB inh: inactive; A1 inh: inactive; Mdm2 MdmX PPI: inactive; Beta cell apopt: inactive

Bioassay records (PubChem)
